# RGS4 inh = blocks human RGS4-accelerated GTP hydrolysis | P49798 | Transcreener GDP fluorescence polarization, RGS4-accelerated GTP hydrolysis | Potency, µM (highest dose often 114 µM), for inactives: top-dose activity change, negative = inhibition, most hits filed as inhibitors | hit rate 0.039% among 390,000 | AID 504845; active = well fitted inhibition curve with a large enough effect; inconclusive = small, poorly fitted or top-dose-only effect; inactive = no such curve, though single readings can be large or run the other way; also: potency is read from the fitted curve at half-maximal effect; % is scaled to controls: 0 for no effect and ±100 for the full control effect; nearly all actives have a fitted effect of over 75% in size
# Target sequence (P49798 whole entry, looked up): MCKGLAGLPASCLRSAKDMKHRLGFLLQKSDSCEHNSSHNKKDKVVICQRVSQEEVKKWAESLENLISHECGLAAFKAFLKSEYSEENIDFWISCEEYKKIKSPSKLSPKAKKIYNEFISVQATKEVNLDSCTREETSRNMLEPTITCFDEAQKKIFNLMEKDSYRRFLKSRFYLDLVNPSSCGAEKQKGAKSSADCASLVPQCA
#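 MLSMR compounds (23 nl, pin-transferred) preincubated 10 min at room temperature with a 500nM (2x) first reagent, then RGS4 at 900nM (2x) plus Transcreener GDP mix added; fluorescence polarization (620/688 nm) read before and after 90 min at 30 °C.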
# D3 antag = D3 dopamine receptor (human) antagonism | P35462 | D3R cells, DiscoveRx beta-arrestin luminescence, antagonist mode; hits give low values | max response, negative = inhibition, % | hit rate 2.5% among 360,000 | AID 652054; in the data active = max response below about -50%; inconclusive = no clear call, values can overlap the other calls; also: % is scaled to controls: 0 for no effect and ±100 for the full control effect
# Target sequence (P35462 whole entry, looked up): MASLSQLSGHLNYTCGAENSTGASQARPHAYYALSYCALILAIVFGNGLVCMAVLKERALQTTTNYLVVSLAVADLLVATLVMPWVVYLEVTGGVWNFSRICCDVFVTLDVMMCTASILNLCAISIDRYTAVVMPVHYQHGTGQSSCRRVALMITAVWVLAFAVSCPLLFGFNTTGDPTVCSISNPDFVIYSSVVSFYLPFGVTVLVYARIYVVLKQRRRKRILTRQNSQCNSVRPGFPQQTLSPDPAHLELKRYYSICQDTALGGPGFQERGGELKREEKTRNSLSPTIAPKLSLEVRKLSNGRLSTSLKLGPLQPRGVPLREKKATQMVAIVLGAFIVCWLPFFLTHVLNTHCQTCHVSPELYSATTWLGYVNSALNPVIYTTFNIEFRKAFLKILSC
#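 Cells plated overnight at 1500 cells/well, then exposed to library compounds with dopamine controls for 90 minutes at 37 degrees C. DiscoveRx reagent added for 30–60 minutes at room temperature; luminescence read, quantitative HTS format.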
# DRD3 agonist = activates the human D3 dopamine receptor | P35462 | D3R DiscoveRx beta-arrestin cells, luminescence, 90 min | max activation, % | hit rate 0.58% among 410,000 | AID 652048; in the data active = max activation above about 30%; also: 0% is about no effect
#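 Agonist-mode cell screen: cells plated at 1500/well and incubated overnight at 37 °C, then exposed to library compounds for 90 min at 37 °C. Detection reagent was added for 30–60 min at room temperature, and luminescence was read.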
# uPA generation = inhibitors of cell surface uPA generation; cell surface uPA generation assay, qHTS; hit rate 0.31% among 330,000; Potency, µM (titrated, usually from 38.3 µM), inactives show at the top dose activity change, negative = inhibition, actives largely listed as inhibitors; active = well fitted inhibition curve with a large enough effect; inconclusive = small, poorly fitted or top-dose-only effect; inactive = no such curve, though single readings can be large or run the other way; tested in mouse RAW 264.7 cells; also: potency is read from the fitted curve at half-maximal effect; % is scaled to controls: 0 for no effect and ±100 for the full control effect; nearly all actives have a fitted effect of over 55% in size
# An asterisk follows results filed as active; ? = inconclusive; / = no result shown; [ ] = dose if it differs, or a comment. The list is not random: actives were taken first. Their share in the collection is about 3.1%.
SMILES,RGS4 inh,D3 antag,DRD3 agonist,uPA generation
CCC1CN(C(=O)Nc2cccc3c2CCCC3)c2cc(C)ccc2O1 (configuration not stated),12%,/,1,/
CCOC(=O)c1cccc(NC(=O)C2CCN(c3nnc(C)c4c(C)n(-c5ccccc5)nc34)CC2)c1,11%,/,-14,/
O=C(c1cc2ccccc2o1)N1CCN(S(=O)(=O)c2cccs2)CC1,6%,-56*,10,-2%
COc1ccc(OCC(=O)Nc2ccc3c(c2)nc(CCN2CCC(C)CC2)n3C)cc1,-6%,?,-5,-9%
COc1cccc(C(=O)NCCS(=O)(=O)N2CCCC2)c1,21%,-63*,-5,2%
CN1CCN(c2oc(-c3ccccc3)nc2S(=O)(=O)c2ccc(Br)cc2)CC1,-4%,-67*,-36,-2%
O=C(O)Cc1cccc(-c2cc(CCCCCCc3ccc(O[C@H]4O[C@H](CO)[C@@H](O)[C@H](O)[C@@H]4O)c(-c4cccc(CC(=O)O)c4)c3)ccc2O[C@H]2O[C@H](CO)[C@@H](O)[C@H](O)[C@@H]2O)c1,/,/,-18,/
CC(C)NC(=O)c1ccc2c3n(nc2c1)-c1ccc(Cl)cc1CO3,-14%,5,31*,?
Cc1ccc(N=C2C(=O)Nc3ccc(Br)cc32)cc1,-32%,-67*,-20,-15%
O=C1CC(c2nc(-c3ccccc3)no2)CN1c1ccccc1 (configuration not stated),-6%,/,4,/
Cc1noc(C)c1CSCC(=O)Oc1ccc(N(C)S(=O)(=O)c2ccc(Cl)cc2)cc1,-6%,-4,36*,-1%
O=C(CN1CCN(Cc2ccccc2)CC1)c1c[nH]c2ccccc12,-18%[11.4 µM],-54*,-12,3%
C=CCn1c(-c2cccc(OCC)c2)n[nH]c1=S,-24%,2,9,1%
CN(C)c1ccc(CC(=O)N2CCCCC2c2cc(C(=O)Nc3ccccc3)no2)cc1 (configuration not stated),/,0,-1,/
CCN(CC1CCCN(CCc2cccc(F)c2)C1)C(=O)c1ccoc1C (configuration not stated),/,-51*,-5,/
Cc1nc(N)sc1-c1csc(Nc2ccccc2)n1,-48%,-56*,3,-3%
CCO[C@H]1OC(C(=O)N2CCOCC2)=C[C@@H](C2CC2)[C@@H]1CCCO,29%,-55*,-27,-19%
CCCCNC(=S)N/N=C1\C(=O)c2cccc3cccc1c23,-4%,22,-5,-2%
COC(=O)/C=c1\sc2ncnn2c1=O,?,-69*,3,-9%
CCOC(=O)C(=CNc1ccc2c(c1)c1ccccc1n2CC)C(=O)OCC,-8%,134,66*,4%
COc1ccc(C2=C(C)C(N3CCC(C(=O)NCc4ccco4)CC3)=NS2(=O)=O)cc1,-15%,/,4,/
CCN1c2ccccc2-c2nc3ccccc3n2C1c1ccco1 (configuration not stated),-13%,-50*,1,2%
Cc1cc(C)c(C(=O)CC(=O)c2ccccc2Cl)c(O)c1,-12%,-64*,-12,1%
COc1ccc(-c2sc(Nc3ccccc3)n[n+]2-c2ccc(F)cc2)cc1Br,-7%,-2,-11,15%
Cc1cc(C)c2c(=O)[nH]c(SCc3ccccc3C)nc2n1,-5%,-66*,-4,1%
SMILES,RGS4 inh,D3 antag,DRD3 agonist,uPA generation
CN(C)c1ccc2nc3ccc(=O)cc-3sc2c1,/,-17,-6,/
O=c1[nH]c2ccc(Cl)cc2c(-c2ccccc2)c1N1CCOCC1,19%,0,2,-4%
Cc1ccc(-n2c(=O)c3oc4ccccc4c3n(CC(=O)Nc3ccc(F)c(Cl)c3)c2=O)cc1C,-24%,/,6,/
Cc1cccc(C)c1OCC(=O)NCC1(N(C)C)CCCCC1,7%,/,-9,/
CCOc1ccccc1N1CCN(CC(O)COc2ccc3c(C)cc(=O)oc3c2)CC1 (configuration not stated),-25%,-70*,-9,-5%
CCCCNCCOCCOc1ccc(F)cc1,21%,-54*,-21,1%
Cc1occc1-c1nnc(SCC(=O)Nc2ccccn2)o1,-10%,2,-2,-2%
CCOC(=O)C1(CC2CC2)CCN(Cc2cc(Cl)c(O)c(OC)c2)CC1,-10%,-3,-12,2%
C/C(NCCc1ccc(O)cc1)=C1/CCOC1=O,/,6,45*,/
CC(=O)Nc1ccc(NC2=C/C(=N/S(=O)(=O)c3cccs3)c3ccccc3C2=O)cc1,8%,-66*,-18,-12%
O=C(Nc1ccccc1)C1=C[C@@H](c2csc3ccccc23)C[C@@H](OCc2ccc(CO)cc2)O1,5%,-51*,-32,?
Cc1oc(-c2ccccc2Cl)nc1CSc1nc2c(c(=O)[nH]1)CCCC2,-21%,113,30*,-2%
Cc1cccc(-c2nc3c(C#N)c[nH]n3c2NC2CCCCC2)c1,14%,/,1,/
COc1ccccc1C1NC(=O)c2n[nH]c(-c3cccs3)c21 (configuration not stated),-10%,/,1,/
CSc1ccc(C(O)c2ncc(-c3ccccc3F)[nH]2)cc1 (configuration not stated),/,0,-8,/
CCc1ccccc1N(C)C(=O)Cc1c(C(=O)O)c(C)cn1C,-1%,/,-2,/
CCOC(=O)c1ccc(OCC2c3cc(OC)c(OC)cc3CCN2C(=O)Cc2ccc(F)cc2)cc1 (configuration not stated),11%,/,1,/
O=C(NCc1nc2ccccc2[nH]1)C1=C[C@H](C2CCCCC2)C[C@H](OCc2ccc(CO)cc2)O1,-5%,60,41*,?
CCCc1cc(=O)[nH]c(Nc2cc(Cl)cc(Cl)c2)n1,-6%,/,6,/
C[C@@]12C(=O)OC(=O)[C@]1(C)C1CCC2O1,8%,-87*,-68,-15%
COc1ccc(-c2noc(CN(C(=O)c3ccc4c(c3)OCO4)C(C)C)n2)cc1,16%,9,91*,1%
O=C(CCCN1Cc2ccccc2C1)c1ccc(F)cc1,-2%,-151*,-15,5%
Cc1cc(OCC(=O)NC(C)C)cc(C)c1Cl,-14%,-10,12,2%
O=C(NCCCCCCCN1CCCCCCC1)C(C1CCCCC1)C1CCCCC1,-30%,-65*,-29,0%
CC(C)NCCCCOc1ccc(Br)cc1Cl,0%,-71*,-2,?
O=C(N/C(=C/c1ccc(Br)cc1)C(=O)N1CCCCC1)c1ccccc1F,-10%,-57*,-20,-3%
O=C(NCC(c1ccc2c(c1)OCO2)N1CCN(c2ccccc2F)CC1)c1ccccc1F (configuration not stated),-32%,/,-22,/

# Screening data from PubChem.
